Inconclusive results are not listed. Active and inactive are the calls of the source. Calls come from the whole dose curve; as a rule, active = well fitted cell-killing curve with a large enough effect; inconclusive = small, poorly fitted or top-dose-only effect, or effect the other way; inactive = no such curve, though single readings can be large or run the other way.
Key:
[1] = Quantitative High-Throughput drug screen in 47 multiple myeloma cell lines against the NCATS MIPE library collection: LP1_DSMZ cell viability assay (AID 1918982); note: nearly all actives have a fitted effect of over 35% in size; note: potency is the fitted concentration of half-maximal effect
Procedure, shortened: (§1)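 ATP-based luminescence (CellTiter-Glo, 5 min RT incubation) quantified surviving cells following two days' treatment with MIPE 4.0 agents at 37 °C, 5% CO2.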

[2] = Quantitative High-Throughput drug screen in 47 multiple myeloma cell lines against the NCATS MIPE library collection: OCIMY7_PLB cell viability assay (AID 1918987); note: nearly all actives have a fitted effect of over 65% in size; note: potency is the fitted concentration of half-maximal effect
Procedure, shortened: as §1

[3] = Quantitative High-Throughput drug screen in 47 multiple myeloma cell lines against the NCATS MIPE library collection: OPM1_PLB cell viability assay (AID 1918989); note: nearly all actives have a fitted effect of over 40% in size; note: potency is the fitted concentration of half-maximal effect
Procedure, shortened: as §1

[4] = Quantitative High-Throughput drug screen in 47 multiple myeloma cell lines against the NCATS MIPE library collection: U266_ATCC cell viability assay (AID 1919864); note: nearly all actives have a fitted effect of over 35% in size; note: potency is the fitted concentration of half-maximal effect
Procedure, shortened: as §1

[5] = Quantitative High-Throughput drug screen in 47 multiple myeloma cell lines against the NCATS MIPE library collection: XG6_PLB cell viability assay (AID 1919865); note: nearly all actives have a fitted effect of over 40% in size; note: potency is the fitted concentration of half-maximal effect
Procedure, shortened: as §1

[6] = Quantitative High-Throughput drug screen in 47 multiple myeloma cell lines against the NCATS MIPE library collection: XG1_PLB cell viability assay (AID 1919866); note: nearly all actives have a fitted effect of over 35% in size; note: potency is the fitted concentration of half-maximal effect
Procedure, shortened: as §1

[7] = Quantitative High-Throughput drug screen in 47 multiple myeloma cell lines against the NCATS MIPE library collection: UTMC2_PLB cell viability assay (AID 1919868); details: CellTiter-Glo ATP luminescence, 48 h; viability (% of DMSO control): at 45.8 µM (top of the series); note: nearly all actives have a fitted effect of over 55% in size; note: potency is the fitted concentration of half-maximal effect
Procedure, shortened: as §1

[8] = Quantitative High-Throughput drug screen in 47 multiple myeloma cell lines against the NCATS MIPE library collection: PE2_PLB cell viability assay (AID 1919869); note: nearly all actives have a fitted effect of over 35% in size; note: potency is the fitted concentration of half-maximal effect
Procedure, shortened: as §1

[9] = Quantitative High-Throughput drug screen in 47 multiple myeloma cell lines against the NCATS MIPE library collection: PCM6_Riken cell viability assay (AID 1919870); note: nearly all actives have a fitted effect of over 30% in size; note: potency is the fitted concentration of half-maximal effect
Procedure, shortened: as §1

[10] = Quantitative High-Throughput drug screen in 47 multiple myeloma cell lines against the NCATS MIPE library collection: RPMI8226_ATCC cell viability assay (AID 1919871); note: nearly all actives have a fitted effect of over 30% in size; note: potency is the fitted concentration of half-maximal effect
Procedure, shortened: as §1

[11] = Quantitative High-Throughput drug screen in 47 multiple myeloma cell lines against the NCATS MIPE library collection: OPM2_DSMZ cell viability assay (AID 1919872); note: nearly all actives have a fitted effect of over 30% in size; note: potency is the fitted concentration of half-maximal effect
Procedure, shortened: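 Myeloma cells (500 per well) were exposed to MIPE 4.0 compounds by pin transfer and incubated 48 hours at 37C, 5% CO2. Viability was read as ATP by CellTiter-Glo luminescence, normalised to DMSO (100%) and media-only (0%) wells.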

[12] = Quantitative High-Throughput drug screen in 47 multiple myeloma cell lines against the NCATS MIPE library collection: KMS11_JCRBsus cell viability assay (AID 1919873); note: nearly all actives have a fitted effect of over 50% in size; note: potency is the fitted concentration of half-maximal effect
Procedure, shortened: as §1

[13] = Quantitative High-Throughput drug screen in 47 multiple myeloma cell lines against the NCATS MIPE library collection: KMS28BM_JCRB cell viability assay (AID 1919874); note: nearly all actives have a fitted effect of over 35% in size; note: potency is the fitted concentration of half-maximal effect
Procedure, shortened: as §1

[14] = Quantitative High-Throughput drug screen in 47 multiple myeloma cell lines against the NCATS MIPE library collection: KMS28PE_JCRB cell viability assay (AID 1918983); note: nearly all actives have a fitted effect of over 35% in size
Procedure, shortened: as §1

[15] = Quantitative High-Throughput drug screen in 47 multiple myeloma cell lines against the NCATS MIPE library collection: KMS34_JCRB cell viability assay (AID 1918985); note: nearly all actives have a fitted effect of over 40% in size; note: potency is the fitted concentration of half-maximal effect
Procedure, shortened: as §1

[16] = Quantitative High-Throughput drug screen in 47 multiple myeloma cell lines against the NCATS MIPE library collection: VP6_DJ cell viability assay (AID 1919867); note: nearly all actives have a fitted effect of over 40% in size; note: potency is the fitted concentration of half-maximal effect
Procedure, shortened: as §1

[17] = Quantitative High-Throughput drug screen in 47 multiple myeloma cell lines against the NCATS MIPE library collection: SKMM1_PLB cell viability assay (AID 1919863); details: SKMM1 myeloma viability, CellTiter-Glo ATP, 48 h; viability: stronger effect = lower value; note: nearly all actives have a fitted effect of over 35% in size
Procedure, shortened: as §1

[18] = Quantitative High-Throughput drug screen in 47 multiple myeloma cell lines against the NCATS MIPE library collection: OCIMY5_PLB cell viability assay (AID 1918988); note: potency is the fitted concentration of half-maximal effect; nearly all actives have a fitted effect of over 65% in size
Procedure, shortened: as §1

[19] = Quantitative High-Throughput drug screen in 47 multiple myeloma cell lines against the NCATS MIPE library collection: L363_DSMZ cell viability assay (AID 1918984); note: nearly all actives have a fitted effect of over 40% in size; note: potency is the fitted concentration of half-maximal effect
Procedure, shortened: as §1

NC1CC1c1ccccc1 (stereo not drawn)
inactive: Potency [1] | Potency [2] | Potency [3] | Potency [4] | Potency [5] | Potency [6] | Potency [7] | Potency [8] | Potency [9] | Potency [10] | Potency [11] | Potency [12] | Potency [13]

O=C(Oc1ccc([N+](=O)[O-])cc1)N1CCC(C(O)(c2ccc3c(c2)OCO3)c2ccc3c(c2)OCO3)CC1
inactive: Potency [1] | Potency [14] | Potency [15] | Potency [16] | Potency [11] | Potency [12] | Potency [13]
active: Potency [5] 16.6 µM | Potency [8] 16.6 µM

c1ccc2c(CN3CCNCC3)cccc2c1
inactive: Potency [1] | Potency [14] | Potency [15] | viability [17] 106% | Potency [4] | Potency [5] | Potency [6] | Potency [9] | Potency [10] | Potency [11] | Potency [12]

C[C@]12CCC(=O)C(O)=C1CC[C@@H]1[C@H]3CCC(=O)[C@@]3(C)CC[C@@H]12
active: Potency [18] 18.7 µM
inactive: Potency [1] | Potency [15] | Potency [3] | Potency [5] | Potency [6] | Potency [8] | Potency [11]

C[C@@H]1[C@H](O)[C@@H](C)C=CC=CCCC=CC=CC=CC=C[C@H](O[C@H]2O[C@@H](C)[C@H](O)[C@@H](N)[C@@H]2O)CC2O[C@](O)(C[C@@H](O)[C@H](O)CC[C@@H](O)C[C@@H](O)C[C@@H](O)CC(=O)O[C@H]1C)C[C@H](O)[C@H]2C(=O)O
inactive: Potency [1] | Potency [14] | Potency [15] | viability [17] 120% | Potency [4] | Potency [6] | Potency [16] | Potency [8] | Potency [9] | Potency [11] | Potency [12] | Potency [13]

C[C@H]1CCCC=CC2C[C@H](O)C[C@@H]2[C@H](O)C=CC(=O)O1 (stereo partly drawn)
inactive: Potency [1] | Potency [19] | Potency [15] | Potency [2] | Potency [3] | Potency [4] | Potency [5] | Potency [6] | Potency [16] | Potency [8]

O=C(Nc1ccncc1)C(=O)c1cn(Cc2ccc(Cl)cc2)c2ccccc12
active: Potency [1] 0.0935 µM | Potency [19] 0.0132 µM | Potency [15] 0.0469 µM | Potency [2] 0.001 µM | Potency [3] 0.0526 µM | Potency [6] 0.0066 µM | Potency [16] 0.0235 µM | Potency [7] 0.0132 µM | Potency [9] 0.0059 µM | Potency [10] 0.418 µM | Potency [11] 0.105 µM | Potency [12] 0.0053 µM | Potency [13] 0.0047 µM
inactive: Potency [4]

c1ccc(CCCN2CCN(CCOC(c3ccccc3)c3ccccc3)CC2)cc1
inactive: Potency [19]
active: Potency [1] 20.9 µM | Potency [15] 26.4 µM | Potency [18] 20.9 µM | Potency [3] 20.9 µM | Potency [4] 23.5 µM | Potency [6] 20.9 µM | Potency [8] 18.7 µM | Potency [9] 26.4 µM | Potency [10] 20.9 µM | Potency [11] 26.4 µM | Potency [12] 20.9 µM | Potency [13] 20.9 µM

CCN(CC)C(=O)c1ccc(C2=CC3(CCNCC3)Oc3cccc(O)c32)cc1
inactive: Potency [1] | Potency [14] | Potency [2] | Potency [3] | Potency [5] | Potency [16] | Potency [8] | Potency [9] | Potency [11] | Potency [12] | Potency [13]

CC(=Cc1csc(C)n1)[C@@H]1C[C@H]2O[C@]2(C)CCC[C@H](C)[C@@H](O)[C@@H](C)C(=O)C(C)(C)[C@@H](O)CC(=O)O1
inactive: Potency [1] | Potency [15] | Potency [2] | viability [17] 69.9% | Potency [5] | Potency [16] | Potency [8] | Potency [9] | Potency [10] | Potency [11] | Potency [12] | Potency [13]

COc1ccc(CC2NCCc3cc(OC)c(OC)cc32)cc1OC (stereo not drawn)
active: Potency [16] 9.35 µM | Potency [9] 8.33 µM
inactive: Potency [1] | Potency [14] | Potency [3] | Potency [4] | Potency [8] | Potency [10] | Potency [11] | Potency [12] | Potency [13]

CC(C)(C)[C@]1(O)C[C@@H]2OC(=O)C[C@@]23C(=O)O[C@@H]2OC(=O)[C@H](O)C213 (stereo partly drawn)
inactive: Potency [1] | Potency [14] | Potency [15] | Potency [3] | Potency [4] | Potency [5] | Potency [9] | Potency [10] | Potency [11] | Potency [12] | Potency [13]

CN(C)[C@@H]1C(=O)C(C(N)=O)=C(O)[C@@]2(O)C(=O)C3=C(O)c4c(O)cccc4[C@@](C)(O)[C@H]3[C@H](O)[C@@H]12
inactive: Potency [1] | Potency [3] | Potency [9] | Potency [12] | Potency [13]
active: Potency [15] 3.72 µM | Potency [4] 18.7 µM | Potency [5] 5.9 µM | Potency [6] 16.6 µM | Potency [16] 23.5 µM | Potency [11] 20.9 µM

C[C@H]([C@H](O)CCC(C)(C)O)[C@H]1CC[C@@]2(O)C3=CC(=O)[C@@H]4C[C@@H](O)[C@@H](O)C[C@]4(C)[C@@H]3CC[C@]12C
active: Potency [10] 20.9 µM
inactive: Potency [1] | Potency [19] | Potency [2] | Potency [3] | Potency [4] | Potency [5] | Potency [8] | Potency [11] | Potency [12]

O=c1cccc2n1CC1CNC[C@H]2C1
inactive: Potency [1] | Potency [14] | Potency [15] | Potency [10] | Potency [11]
active: Potency [3] 20.9 µM | Potency [4] 20.9 µM | Potency [16] 13.2 µM | Potency [9] 20.9 µM | Potency [12] 6.62 µM | Potency [13] 5.26 µM

CC1=NN=C(c2ccc(N)cc2)c2cc3c(cc2C1)OCO3
inactive: Potency [1] | Potency [3] | Potency [5] | Potency [6] | Potency [8] | Potency [9] | Potency [10] | Potency [11] | Potency [12] | Potency [13]
active: Potency [18] 18.7 µM
